Data taken from publication PMC7819943, “Rice protein-binding microarrays: a tool to detect cis-acting elements near promoter regions in rice”.
In all, about 68,000 sequences were measured (“fluorescence intensity (a.u.)”: median about 9,100, highest 2% from about 16,000 on). This excerpt belongs to a sample that is enriched for the highest values.

Each sequence was assayed against OsWRKY34 (Oryza sativa, UniProt Q0JBA9 1-250) (assay: protein-binding microarray (RPBM); PBS, 2% BSA, 51.3 ng/ul salmon testes DNA, 50 uM zinc acetate, 200 nM TF, 25 C, 1 h; high values mean tight binding). Details: protein: recombinant; tags: N-terminal polyhistidine and DsRed monomer fusion (pET32a); label: CyDye5-dUTP incorporated in the synthesized complementary strand; 3' TTTTT single-stranded linker to array surface; dsDNA, one strand shown.
Method in brief: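 Using Ni–NTA, transcription factors fused N-terminally to polyhistidine and DsRed were purified after expression in E. coli BL21-CodonPlus. These were incubated at 200 nM with a blocked, double-stranded custom Agilent array for 1 h at 25 °C in a buffer containing 50 µM zinc acetate, and the array was washed. The binding signal is per-feature fluorescence intensity (arbitrary units) on an Axon 4000B scanner.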

Chain of OsWRKY34 (Q0JBA9 entry or part of it): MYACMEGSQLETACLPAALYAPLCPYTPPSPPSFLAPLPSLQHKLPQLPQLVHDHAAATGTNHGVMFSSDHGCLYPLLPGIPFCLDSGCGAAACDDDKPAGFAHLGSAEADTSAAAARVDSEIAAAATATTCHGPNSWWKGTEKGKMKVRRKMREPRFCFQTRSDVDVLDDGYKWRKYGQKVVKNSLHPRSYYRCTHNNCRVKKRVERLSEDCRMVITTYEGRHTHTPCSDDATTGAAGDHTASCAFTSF

Sequence	binding signal
CTCATTGTTGTTGTGTTGTTGCGTTTGGTTTGGTGTGCTCCGGAGTCACCTAGTGCAG	8510 fluorescence intensity (a.u.)
GACGAATGGTCAAACACGTACTAAAAAGTCAACGGTGTCACGGAGTCACCTAGTGCAG	12200 fluorescence intensity (a.u.)
ACACCTTCAATCGCTCTCTCATGAATTAACCGAACAAGACCGGAGTCACCTAGTGCAG	9340 fluorescence intensity (a.u.)
CACCAAGCAGTCCCCTGTGTTCATCTTCTGAAGTCTGATTCGGAGTCACCTAGTGCAG	8360 fluorescence intensity (a.u.)
TTCGTTCCGATTCTTTTTTTTTCATTTGCTATGCATCTTCCGGAGTCACCTAGTGCAG	11000 fluorescence intensity (a.u.)
GGTGAAGCTCTGCGCTGACACGTTGATGCAGCGGAGCACGCGGAGTCACCTAGTGCAG	18900 fluorescence intensity (a.u.)
CACCGTTAATTTTTTCTCACATGTTTGACCATTCATCTTACGGAGTCACCTAGTGCAG	14400 fluorescence intensity (a.u.)
CATATCCGTTTTTGCTCGGGTGGGCTGGGTTAGGGACTCACGGAGTCACCTAGTGCAG	19000 fluorescence intensity (a.u.)
GAGCATCACAAGTCGCGACCTCACAGGGAGGGGCGGCGGCCGGAGTCACCTAGTGCAG	9060 fluorescence intensity (a.u.)
GCCGCGCCCGCGTCACCACCGCTACCGCCCGCGCGTCCCTCGGAGTCACCTAGTGCAG	8940 fluorescence intensity (a.u.)
CTAGCTGAAGACTTGTGCATGCAGTTTACACCTTTTATCTCGGAGTCACCTAGTGCAG	9280 fluorescence intensity (a.u.)
AAATTAACCACACTCGCGCCGCCATTCTCTTCTTCTTCTTCGGAGTCACCTAGTGCAG	20600 fluorescence intensity (a.u.)
GTCATTTTGTCTTTTTCTCTAAGTCAAACTTCTTTAATTTCGGAGTCACCTAGTGCAG	10900 fluorescence intensity (a.u.)
CAGCTCGAGCTGTTTGCTTGTGGGGTTCTTGTTTTTCTTTCGGAGTCACCTAGTGCAG	8020 fluorescence intensity (a.u.)
GACTTTTCGGTTCTTAAGCTGACTTATAATTAGTCTAAACCGGAGTCACCTAGTGCAG	8630 fluorescence intensity (a.u.)
TTCGAAATGTTTAACGCCGTTGACTTTTTATCATATGTTTCGGAGTCACCTAGTGCAG	35500 fluorescence intensity (a.u.)
CCCTCCTTCCCTTTTAGTGGGTCTGTTTTCTTGGAGCGCGCGGAGTCACCTAGTGCAG	8600 fluorescence intensity (a.u.)
TATGAAGTTGATTTTGTGGATTTTTTCATCGTGATTTATTCGGAGTCACCTAGTGCAG	8890 fluorescence intensity (a.u.)
CCCTTGGGTTGGGTTGTGTTGCTCCCTCTGCTGCATTAATCGGAGTCACCTAGTGCAG	18100 fluorescence intensity (a.u.)
CACCACCCCGGCCGCTTCCGCCACTTCACTCCACTCCACACGGAGTCACCTAGTGCAG	13200 fluorescence intensity (a.u.)
ACTTTTTATACGCAACTTTCATTGCATATATTTTACTTTTCGGAGTCACCTAGTGCAG	9540 fluorescence intensity (a.u.)
TGGAGCTGGTTTTTGGGTGGTGTTTTCTCTGTGATCGTGGCGGAGTCACCTAGTGCAG	9760 fluorescence intensity (a.u.)
ATGTAGATGTGGTCATGTGGGTGCTATCTGTGTGGGTGATCGGAGTCACCTAGTGCAG	9360 fluorescence intensity (a.u.)

Sequence	binding signal
CCTCATCACTCGCTTCTCCTTGCTTACACACCATCCCATCCGGAGTCACCTAGTGCAG	8310 fluorescence intensity (a.u.)
TAATTGTCTTCGTCAGGATCTTCTGCTAATTGTTTGATTTCGGAGTCACCTAGTGCAG	8680 fluorescence intensity (a.u.)
GCAATCCGTGTAATTAATTATTTTTTCGTTTATACTCTCTCGGAGTCACCTAGTGCAG	10200 fluorescence intensity (a.u.)
CCGCCGCCGCCGCCGCCGACCTTGTCACTCCGGCCGCTGCCGGAGTCACCTAGTGCAG	9390 fluorescence intensity (a.u.)
CGCTTCCATCTCTCTCTGTCTCTCTTCTTTTTGACCTCTTCGGAGTCACCTAGTGCAG	11900 fluorescence intensity (a.u.)
TCTTTATTTACCTTTTTTTGAGTCGGACTTCTTTTTCTTTCGGAGTCACCTAGTGCAG	8240 fluorescence intensity (a.u.)
GGCGGGGTTGGGGCGGCAGGCGGCTGTGAGGTTCTTGATTCGGAGTCACCTAGTGCAG	16100 fluorescence intensity (a.u.)
AATTTTCCGTTTCTCCTTTTCTTGCTTTGTTTTTTCCTTGCGGAGTCACCTAGTGCAG	15200 fluorescence intensity (a.u.)
CCCGGCCCATCTCTCTGGCTCGCACTCCGCCTCCGCCACCCGGAGTCACCTAGTGCAG	10500 fluorescence intensity (a.u.)
CCTCGGCCTATAGTGTTGGGTTTGGGTGTTGGTTTTTCCCCGGAGTCACCTAGTGCAG	15600 fluorescence intensity (a.u.)
TCGCCGTTCGCTGGTATATGCCGTTGTCTTGGAATCATCTCGGAGTCACCTAGTGCAG	11100 fluorescence intensity (a.u.)
GAATCCACCGCATTTTTCCGCCGCCCCACGCGGCGCCACCCGGAGTCACCTAGTGCAG	19700 fluorescence intensity (a.u.)
AAAGTTTTTTGTCGTTGTTTGTTTTCCAGTATTTGCTTTTCGGAGTCACCTAGTGCAG	18000 fluorescence intensity (a.u.)
TCCTTGTATGAATCCATTGCCTTGCTTCTGCTTGCCCATTCGGAGTCACCTAGTGCAG	8530 fluorescence intensity (a.u.)
TTCCTTCTTCCTTCTTTTTTTCTCTCTTCTCCTTTTTTTTCGGAGTCACCTAGTGCAG	10300 fluorescence intensity (a.u.)
ATTTTACTCTTTTGACTATATTGGTTCGGTTGAAGTTTTACGGAGTCACCTAGTGCAG	23100 fluorescence intensity (a.u.)
TCTCTCTTTCTTTCTATTTTTCTTTTCAGTCAGGTTAGTACGGAGTCACCTAGTGCAG	11000 fluorescence intensity (a.u.)
GTATACCTGCGCGTATACGGATGTTTTCGGCGTACATTAACGGAGTCACCTAGTGCAG	8390 fluorescence intensity (a.u.)
TTATTTCCGCAAATCGTTCGCTATCCGGTATATTTTTGCACGGAGTCACCTAGTGCAG	17300 fluorescence intensity (a.u.)
CCCTCTCTCTATTTAAGCAAGCACATTCTCCTCTTCTTCTCGGAGTCACCTAGTGCAG	8240 fluorescence intensity (a.u.)
CGCTTCCTCGCCGCGCGCGCGCCCGCCATCTCCTCGCCTCCGGAGTCACCTAGTGCAG	9350 fluorescence intensity (a.u.)
CGCAAGGGAGAATAGGGGTGTTGAGAGGAGGGGCGACAGGCGGAGTCACCTAGTGCAG	8240 fluorescence intensity (a.u.)
